In PubChem BioAssay (EPA / NIEHS):
Activity calls are given as the source filed them. Rule for the calls: active = hit-call score of the fitted dose curve at least 0.9, where 1 is the maximum; inactive = score below 0.9.

Tests used:
[1] = ATG_CRE_CIS: Attagene CIS-FACTORIAL HepG2 Assay for human cAMP Responsive Element (CRE) binding protein 3 (AID 2282926); conditions: HepG2 CRE cis-reporter, Attagene multiplexed mRNA; actives raise or lower the signal
In short: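 Transfected HepG2 were treated for 24 hours, then RNA was extracted and reporter cDNA amplified with sequence-specific primers. Labelled fragments were separated by capillary electrophoresis, and the CRE signal was fitted bidirectionally with DMSO as baseline.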

[2] = target: CCAAT/enhancer-binding protein beta (Homo sapiens) (UniProt P17676); test: ATG_C_EBP_CIS: Attagene CIS-FACTORIAL HepG2 Assay for human CCAAT/Enhancer Binding Protein (C/EBP) beta (AID 2282927); conditions: HepG2 Attagene cis-factorial transcription factor reporter; actives raise or lower the signal
In short: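 Endogenous C/EBPb-driven reporter transcripts measured in transfected human HepG2 cells at 24 h via RT-PCR and capillary electrophoresis of labelled fragments. Activity fitted in both directions relative to DMSO baseline.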

[3] = ATG_CMV_CIS: Attagene CIS-FACTORIAL HepG2 Assay for human CMV (Internal Marker) (AID 2282928); conditions: HepG2 CMV promoter reporter, transcription factor profiling; actives raise or lower the signal;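 note: endpoint acts as a background internal control marker rather than a target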
In short: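 CMV internal-marker background readout in transiently transfected HepG2 cells bearing cis-regulated reporter units. Reporter mRNA is measured 24 h after dosing by RT-PCR and capillary electrophoresis, with bidirectional fitting against DMSO.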

[4] = ATG_DR4_LXR_CIS: Attagene CIS-FACTORIAL HepG2 Assay for human Liver X Receptor (LXR), DR4 submotif (AID 2282929); conditions: HepG2 Attagene DR4 cis-reporter, mRNA transcription; actives raise or lower the signal
In short: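 After transient transfection with multiplexed cis-promoter reporter units, HepG2 cells received test chemicals for 24 h. Reporter mRNA induction, detected by fluorescence after RT-PCR and capillary electrophoresis, was scored relative to DMSO.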

[5] = target: Aryl hydrocarbon receptor (Homo sapiens) (UniProt P35869); test: ATG_Ahr_CIS: Attagene CIS-FACTORIAL HepG2 Assay for human Aryl Hydrocarbon Receptor (Ahr) (AID 2282930); conditions: HepG2 AhR cis-factorial reporter transcription; actives raise or lower the signal
In short: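 Reporter mRNA levels, quantified by RT-PCR and fluorescent capillary electrophoresis, reflect endogenous AhR transcriptional activity in HepG2 cells carrying transfected cis-promoter reporter constructs. Readout at 24 h post-dose; gain or loss fitted against DMSO baseline.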

[6] = ATG_AP_1_CIS: Attagene CIS-FACTORIAL HepG2 Assay for human Activator Protein 1 (AP-1) (AID 2282931); conditions: HepG2 Attagene cis-factorial AP-1 reporter mRNA; actives raise or lower the signal
In short: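 After 24 h incubation with test chemical, RNA from transfected HepG2 cells was reverse-transcribed, amplified, fluorescently labelled and digested before capillary electrophoresis. Reporters were driven by cis-regulatory promoters; activity fitted bidirectionally versus DMSO.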

[7] = ATG_AP_2_CIS: Attagene CIS-FACTORIAL HepG2 Assay for human Activator Protein 2 (AP-2) (AID 2282932); conditions: HepG2 AP-2 cis-reporter, Attagene transcription factor profiling; actives raise or lower the signal
In short: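 HepG2, transient MRTU transfection, cis-regulated reporters; 24 h compound exposure; RNA isolated, RT-PCR, 6-FAM labelling, HpaI digest, CE fluorescence. DMSO = negative control/baseline, bidirectional fit.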

[8] = ATG_BRE_CIS: Attagene CIS-FACTORIAL HepG2 Assay for human Bone Morphogenetic Protein (BMP) Response Element (BRE) (AID 2282933); conditions: HepG2 BMP response element reporter, Attagene transcription factor profiling; actives raise or lower the signal
In short: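 Fluorescence-labelled reporter cDNA fragments, separated by capillary electrophoresis, gave the signal for this component of a 52-readout multiplex. HepG2 cells were transfected, exposed to chemicals for 24 h, and compared with DMSO using bidirectional fitting.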

[9] = target: Retinoic acid receptor alpha (Homo sapiens) (UniProt P10276); test: ATG_DR5_RAR_CIS: Attagene CIS-FACTORIAL HepG2 Assay for human Retinoic Acid Receptor Alpha (RARE), DR5 submotif (AID 2282934); conditions: HepG2 Attagene cis-factorial RARE DR5 reporter, mRNA; actives raise or lower the signal
In short: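 Reporter transcripts from a DR5-regulated unit, measured via RT-PCR plus capillary electrophoresis, reflect endogenous RAR activity in transiently transfected human HepG2 liver cells. Exposure lasted 24 h; gain or loss of signal scored against DMSO.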

[10] = ATG_E_Box_CIS: Attagene CIS-FACTORIAL HepG2 Assay for human Enhancer Box (E-box) (AID 2282936); conditions: HepG2 E-box cis-reporter transcription, actives raise or lower the signal
In short: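 Cells: HepG2 (human liver), transient MRTU transfection. Exposure 24 h. RNA → oligo(dT) RT → PCR → 6-FAM label → HpaI → CE. Activity fitted both directions relative to DMSO.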

[11] = ATG_M_61_CIS: Attagene CIS-FACTORIAL HepG2 Assay for M61 Transcription Factor (Internal Marker) (AID 2282937); conditions: HepG2 Attagene CIS-FACTORIAL M61 internal marker reporter; actives raise or lower the signal
In short: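 Using transiently transfected HepG2 liver cells, reporter transcript levels were assessed 24 h post-dosing by RT-PCR and capillary electrophoresis. Changes in either direction were fitted relative to DMSO controls.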

[12] = ATG_EGR_CIS: Attagene CIS-FACTORIAL HepG2 Assay for human Early Growth Response 1 (EGR1) (AID 2282938); conditions: HepG2 Attagene CIS-FACTORIAL EGR reporter mRNA; actives raise or lower the signal
In short: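 Fluorescent capillary-electrophoresis signal of reporter cDNA fragments serves as read-out. HepG2 cells bear transiently transfected cis-promoter reporter units and are exposed 24 h; gain- or loss-of-signal is fitted against DMSO.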

[13] = ATG_M_19_CIS: Attagene CIS-FACTORIAL HepG2 Assay for M19 Transcription Factor (Internal Marker) (AID 2282939); conditions: HepG2 Attagene CIS-FACTORIAL M19 internal marker reporter; actives raise or lower the signal
In short: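 HepG2, MRTU transient transfection, 24 h dosing. Total RNA → RT-PCR → 6-FAM primer extension → HpaI digest → CE fluorescence. Bidirectional curve fit, DMSO negative control.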

[14] = ATG_Ets_CIS: Attagene CIS-FACTORIAL HepG2 Assay for human Erythroblast Transformation Specific (ETS) (AID 2282941); conditions: HepG2 ETS cis-reporter transcription, actives raise or lower the signal
In short: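 HepG2 cells transfected with multiple cis-regulated reporter units measuring endogenous ETS-driven transcription, 24 h after dosing. Reporter mRNA quantified by RT-PCR with capillary electrophoresis; bidirectional fit relative to DMSO.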

[15] = target: Hepatocyte nuclear factor 3-beta (Homo sapiens) (UniProt Q9Y261); test: ATG_FoxA2_CIS: Attagene CIS-FACTORIAL HepG2 Assay for human Forkhead box A2 (FOXA2) (AID 2282942); conditions: HepG2 cis-reporter transcription factor activity, 24 h; actives raise or lower the signal
In short: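 Fluorescence signal of reporter cDNA fragments, separated by capillary electrophoresis, reflects endogenous transcription factor activity in transfected HepG2 after 24 h. Both increases and decreases fitted against DMSO.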

[16] = ATG_GATA_CIS: Attagene CIS-FACTORIAL HepG2 Assay for human GATA Binding Protein (AID 2282944); conditions: HepG2 GATA cis-element reporter, Attagene multiplex mRNA; actives raise or lower the signal
In short: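 Cells: HepG2, transiently transfected with cis-regulated reporter transcription units. Exposure: 24 h. Detection: RT-PCR plus capillary electrophoresis of FAM-labeled fragments. Analysis: bidirectional, DMSO as baseline.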

[17] = ATG_GLI_CIS: Attagene CIS-FACTORIAL HepG2 Assay for human Zinc Finger Protein GLI1 (AID 2282945); conditions: HepG2, Attagene cis-factorial reporter mRNA, GLI element; actives raise or lower the signal
In short: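 Bidirectional curve fits relative to DMSO, using reporter mRNA levels from RT-PCR plus capillary electrophoresis. Cells were HepG2 transiently carrying cis-regulated reporter constructs, harvested 24 h after dosing.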

[18] = target: Transcription factor E2F1 (Homo sapiens) (UniProt Q01094); test: ATG_E2F_CIS: Attagene CIS-FACTORIAL HepG2 Assay for human E2F Transcription Factor 1 (AID 2282935); conditions: HepG2 Attagene cis-reporter, E2F reporter RNA transcripts; actives raise or lower the signal
In short: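 Cis-element reporter mRNA induction in transiently transfected HepG2, 24 h exposure. Activity fitted in both directions relative to DMSO negative control.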

[19] = ATG_ERE_CIS: Attagene CIS-FACTORIAL HepG2 Assay for Estrogen Response Element (ERE) (AID 2282940); conditions: HepG2 ERE cis-reporter, Attagene RNA transcript; actives raise or lower the signal
In short: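 After a 24 h chemical treatment, RNA from reporter-transfected HepG2 cells is reverse-transcribed, PCR-amplified and fluorescently labelled. Fragments separated by capillary electrophoresis give reporter signal; DMSO serves as negative control.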

[20] = ATG_FoxO_CIS: Attagene CIS-FACTORIAL HepG2 Assay for human Forkhead box O (FoxO) (AID 2282943); conditions: HepG2 Attagene cis-reporter, FoxO element, mRNA; actives raise or lower the signal
In short: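 Endogenous transcription factor activity read from multiplexed cis-promoter reporter transcripts in transiently transfected HepG2, 24 h after dosing. Reporter RNA measured via RT-PCR plus capillary electrophoresis of FAM-labeled products; gain or loss relative to DMSO.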

Measured: AC50

Aryl hydrocarbon receptor (Homo sapiens), sequence (P35869 whole entry, looked up): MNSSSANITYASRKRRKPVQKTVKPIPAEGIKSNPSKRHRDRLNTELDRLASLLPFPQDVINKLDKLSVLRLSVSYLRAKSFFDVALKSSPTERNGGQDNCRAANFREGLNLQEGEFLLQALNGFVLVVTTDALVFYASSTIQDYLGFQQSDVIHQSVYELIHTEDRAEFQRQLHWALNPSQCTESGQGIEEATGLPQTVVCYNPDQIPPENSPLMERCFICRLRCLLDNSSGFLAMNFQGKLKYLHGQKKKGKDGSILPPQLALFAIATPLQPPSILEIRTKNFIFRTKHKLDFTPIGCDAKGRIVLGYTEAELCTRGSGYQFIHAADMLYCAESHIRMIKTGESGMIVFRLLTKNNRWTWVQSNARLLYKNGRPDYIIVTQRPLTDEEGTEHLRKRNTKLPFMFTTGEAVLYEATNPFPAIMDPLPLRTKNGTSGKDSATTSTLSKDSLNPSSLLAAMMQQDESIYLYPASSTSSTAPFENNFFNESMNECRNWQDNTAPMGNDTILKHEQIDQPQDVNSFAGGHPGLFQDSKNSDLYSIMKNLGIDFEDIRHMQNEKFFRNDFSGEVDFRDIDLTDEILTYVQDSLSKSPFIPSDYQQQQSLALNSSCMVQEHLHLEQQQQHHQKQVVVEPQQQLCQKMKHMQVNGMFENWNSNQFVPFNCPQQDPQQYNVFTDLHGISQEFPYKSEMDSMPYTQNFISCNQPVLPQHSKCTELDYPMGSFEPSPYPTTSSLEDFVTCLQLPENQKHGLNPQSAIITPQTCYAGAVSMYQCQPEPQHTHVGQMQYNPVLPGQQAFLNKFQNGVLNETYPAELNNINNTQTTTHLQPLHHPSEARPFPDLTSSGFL
Retinoic acid receptor alpha (Homo sapiens), sequence (P10276 whole entry, looked up): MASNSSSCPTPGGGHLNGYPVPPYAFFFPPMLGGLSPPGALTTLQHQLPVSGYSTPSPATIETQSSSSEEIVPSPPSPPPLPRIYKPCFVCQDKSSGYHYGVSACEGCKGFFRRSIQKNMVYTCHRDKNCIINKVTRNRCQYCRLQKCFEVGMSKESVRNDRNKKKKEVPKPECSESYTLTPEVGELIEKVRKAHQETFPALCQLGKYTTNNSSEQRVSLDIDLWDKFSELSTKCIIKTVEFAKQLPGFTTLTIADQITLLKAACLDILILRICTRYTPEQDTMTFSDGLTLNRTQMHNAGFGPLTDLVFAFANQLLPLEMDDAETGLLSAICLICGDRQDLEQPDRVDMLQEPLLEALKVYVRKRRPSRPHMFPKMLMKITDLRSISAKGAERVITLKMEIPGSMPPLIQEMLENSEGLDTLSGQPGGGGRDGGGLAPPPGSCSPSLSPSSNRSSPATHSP
CCAAT/enhancer-binding protein beta (Homo sapiens), sequence (P17676 whole entry, looked up, the tested form may be a part): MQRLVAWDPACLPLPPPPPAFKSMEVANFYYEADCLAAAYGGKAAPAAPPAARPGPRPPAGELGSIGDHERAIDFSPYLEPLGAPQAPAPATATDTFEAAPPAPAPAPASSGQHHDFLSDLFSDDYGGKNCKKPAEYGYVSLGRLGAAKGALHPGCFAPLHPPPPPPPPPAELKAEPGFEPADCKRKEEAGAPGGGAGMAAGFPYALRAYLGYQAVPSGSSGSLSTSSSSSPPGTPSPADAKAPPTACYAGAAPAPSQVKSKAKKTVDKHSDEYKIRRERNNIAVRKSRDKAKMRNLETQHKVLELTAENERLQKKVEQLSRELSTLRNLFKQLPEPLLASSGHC
Hepatocyte nuclear factor 3-beta (Homo sapiens), sequence (Q9Y261 whole entry, looked up, the tested form may be a part): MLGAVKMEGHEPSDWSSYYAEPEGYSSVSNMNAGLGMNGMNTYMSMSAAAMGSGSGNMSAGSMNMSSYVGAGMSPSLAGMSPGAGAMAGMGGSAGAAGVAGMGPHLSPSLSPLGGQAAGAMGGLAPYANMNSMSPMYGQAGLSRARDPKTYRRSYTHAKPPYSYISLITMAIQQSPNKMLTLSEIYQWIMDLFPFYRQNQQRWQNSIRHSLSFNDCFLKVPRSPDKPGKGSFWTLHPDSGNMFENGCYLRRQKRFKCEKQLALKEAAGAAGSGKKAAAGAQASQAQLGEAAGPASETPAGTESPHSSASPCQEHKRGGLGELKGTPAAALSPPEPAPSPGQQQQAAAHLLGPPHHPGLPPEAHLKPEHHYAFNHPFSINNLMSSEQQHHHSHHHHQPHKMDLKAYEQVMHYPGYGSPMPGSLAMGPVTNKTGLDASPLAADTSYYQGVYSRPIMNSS
Transcription factor E2F1 (Homo sapiens), sequence (Q01094 whole entry, looked up): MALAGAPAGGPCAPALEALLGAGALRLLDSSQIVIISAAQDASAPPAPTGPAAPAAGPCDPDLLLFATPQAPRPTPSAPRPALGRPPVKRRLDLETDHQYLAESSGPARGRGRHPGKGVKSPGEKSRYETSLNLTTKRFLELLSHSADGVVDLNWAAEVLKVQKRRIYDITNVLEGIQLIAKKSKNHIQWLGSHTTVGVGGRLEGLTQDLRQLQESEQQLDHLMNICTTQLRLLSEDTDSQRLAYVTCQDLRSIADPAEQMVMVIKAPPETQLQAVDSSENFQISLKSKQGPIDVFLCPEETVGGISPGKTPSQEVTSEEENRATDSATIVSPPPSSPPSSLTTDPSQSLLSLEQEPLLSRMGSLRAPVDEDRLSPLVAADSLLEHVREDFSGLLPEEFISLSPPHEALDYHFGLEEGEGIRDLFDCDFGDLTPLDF

COc1ccc(N)c([N+](=O)[O-])c1
inactive: [1] | [2] | [3] | [4] | [5] | [6] | [7] | [8] | [9] | [10] | [11] | [12] | [13] | [14] | [15] | [16] | [17]

C=C(C)C1CC=C(C)C(=O)C1 (stereo unspecified)
inactive: [1] | [2] | [3] | [4] | [5] | [6] | [7] | [8] | [12] | [13] | [14] | [15] | [16] | [17]

CC(C)CCCCCCc1ccc(OCCOCCO)cc1
inactive: [1] | [2] | [3] | [4] | [5] | [6] | [7] | [9] | [18] | [10] | [11] | [19] | [14] | [20] | [16] | [17]

CCCOCCO
inactive: [1] | [2] | [3] | [4] | [5] | [6] | [7] | [8] | [9] | [10] | [11] | [12] | [13] | [14] | [15] | [20] | [16] | [17]

CCC1(c2ccccc2)C(=O)NCNC1=O
inactive: [1] | [2] | [3] | [4] | [5] | [6] | [7] | [8] | [9] | [10] | [11] | [14] | [15] | [20] | [16] | [17]

N#Cc1cscn1
inactive: [1] | [2] | [3] | [4] | [6] | [7] | [8] | [9] | [11] | [12] | [13] | [14] | [15] | [20] | [16] | [17]
active: [5] 34.7 µM

CCCCCC(C=O)=Cc1ccccc1
inactive: [1] | [2] | [3] | [4] | [5] | [7] | [8] | [9] | [18] | [10] | [11] | [12] | [13] | [14] | [15] | [20] | [16] | [17]
